Bioassay records deposited in PubChem by National Center for Advancing Translational Sciences (NCATS).
TDP1 cell noCPT = qHTS for Inhibitors of human tyrosyl-DNA phosphodiesterase 1 (TDP1): qHTS in cells in absence of CPT; DT40 Tdp1-/- hTDP1 cells, no CPT, ATP luminescence, 48 h; Potency, µM (titrated, usually from 46.2 µM), for the others: at the highest dose activity change, negative = growth inhibition, most hits filed as inhibitors; hit rate 15% among 420,000; note: potency is the fitted concentration of half-maximal effect; nearly all actives have a fitted effect of over 55% in size
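No-CPT arm: Tdp1-/-;hTDP1 DT40 cells (400/well) plus compounds, incubated ≥48 hr at 37 °C. Readout CellTiter-Glo luminescence.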
IL1B secr inh = qHTS for Inhibitors of Inflammasome Signaling: IL-1-beta AlphaLISA Primary Screen. THP-1 LPS/ATP IL-1B secretion, AlphaLISA, 16 h; stronger effect = lower value. activity change, % at 57.5 µM. hit rate 4.7% among 360,000. AID 743279, 2014; in the data active = activity change below about -50%; inconclusive = mostly about -30% to -49%
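Secreted IL-1B measured by AlphaLISA bead assay after 16 h compound exposure of THP-1 cells; compounds (final up to 57.5 uM) added 1 h before LPS (250 ng/mL) and ATP (1.25 mM) stimulation; lower signal means less secretion.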
HT1080 IDH1KD tx = qHTS for induction of synthetic lethality in tumor cells producing 2HG: qHTS for the HT-1080-IDH1KD cell line; HT-1080 IDH1 knockdown viability, ATP luminescence, 48 h; hit rate 2% among 360,000; Potency, µM (titrated, usually from 46.1 µM), for the others: at the highest dose activity, negative = toxicity, usual class: cytotoxic; AID 686971, 2013;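 note: potency is the fitted concentration of half-maximal effect; 0% = DMSO wells and -100% = cell-free medium wells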
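Viability of IDH1-knockdown HT-1080 fibrosarcoma cells was assessed by CellTiter-Glo after 48 h at 37 °C with titrated compound; concentration-effect curves were classified by fit quality and response size.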
HT1080NT lethal = qHTS for induction of synthetic lethality in tumor cells producing 2HG: qHTS for the HT-1080-NT fibrosarcoma cell line | AID 686970, 2013 | hit rate 1.6% among 360,000 | Potency, µM (titrated, usually from 46.1 µM), inactives show top-dose activity, negative = less viability, usual class: cytotoxic | HT-1080-NT fibrosarcoma viability, CellTiter-Glo ATP luminescence, 48 h;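 note: NT is the 2HG producing partner of a matched IDH1 knockdown line; potency is the fitted concentration of half-maximal effect; 0% = DMSO-treated cells and -100% = media-only wells without cells; nearly all actives have a fitted effect of over 55% in size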
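Read-out is CellTiter-Glo luminescence after 10 minutes at room temperature, following 48 hours' compound treatment of HT-1080-NT cells (750 cells/well, RPMI, 5% FBS, 37 degrees C).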
ELG1 DNA repair = qHTS screen for small molecules that inhibit ELG1-dependent DNA repair in human embryonic kidney (HEK293T) cells expressing luciferase-tagged ELG1; HEK293T ELG1-luciferase reporter, luminescence, 16 h; DNA damage induced by 5-fluorouridine; Potency, µM (doses to about 46.1 µM), for the others: at the top dose activity change, negative = inhibition, most hits filed as inhibitors; hit rate 2.3% among 330,000; AID 504467, 2011; note: potency is the fitted concentration of half-maximal effect; nearly all actives have a fitted effect of over 55% in size
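HEK293T cells expressing luciferase-tagged ELG1 (2,000/well) received 5-Fluorouridine plus compound or DMSO for 16 hr at 37 °C. Luciferase was read by ONE-Glo luminescence after 30 min at room temperature.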
TDP1 cell CPT = qHTS for Inhibitors of human tyrosyl-DNA phosphodiesterase 1 (TDP1): qHTS in cells in presence of CPT | AID 686979, 2013 | hit rate 12% among 420,000 | Potency, µM (titrated, usually from 46.2 µM), without a hit: top-dose activity change, negative = growth inhibition, most hits filed as inhibitors | chicken DT40 Tdp1-/-;hTDP1 cells + 20 nM CPT, ATP luminescence, 48 h; note: potency is the fitted concentration of half-maximal effect; nearly all actives have a fitted effect of over 55% in size
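Cell growth measured by CellTiter-Glo luminescence after a minimum 48 h, 37 C compound exposure with 20 nM CPT in Tdp1-knockout DT40 cells stably expressing hTDP1, seeded 400/well; qHTS titration format.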
An asterisk follows results filed as active; ? = inconclusive; · = no result given; [ ] = remark or other dose. An excerpt weighted towards active compounds, which were near 19% of everything screened. Unless noted, calls come from the whole dose curve; as a rule, active = well fitted curve in the direction sought with a large enough effect; inconclusive = small, poorly fitted or top-dose-only effect, or another doubt; inactive = no such curve, though single readings can be large; an effect the other way counts as inactive or inconclusive. Unless noted, % is set by controls: 0 for no effect and ±100 for the full control effect.

SMILES	TDP1 cell noCPT	IL1B secr inh	HT1080 IDH1KD tx	HT1080NT lethal	ELG1 DNA repair	TDP1 cell CPT
CCCCCCCCCCCCCCCC(=O)N[C@H](CN1CCOCC1)[C@H](O)c1ccccc1	-14%[4.12 µM]	·	·	·	·	-19%[4.12 µM]
CCCCCc1nnc(NC(=O)C2=COCCO2)s1	-16%	4	1%	-1%	?	0%
N#Cc1ccc(C(=O)N2CCCCC2c2cc(C(=O)Nc3cccc(C#N)c3)no2)cc1 (centres undefined)	?	-30	3%	14%	·	?
Cc1cc(C(=O)N/N=C/c2cc(Br)cc([N+](=O)[O-])c2O)c2ccccc2n1	?	0	?	?	?	?
O=C1C2C3CCC(CC3)C2C(=O)N1c1ccccc1 (centres undefined)	-11%	-8	18%	11%	1%	4%
CC[C@H](C)[C@@H](C(=O)NCCCCCCCCCCC(=O)N1CCNCC1)n1cc(CCCCCN)nn1	?	49	-2%	5%	19%	-26%
CCSc1nsc(NC(=O)Nc2cccc(F)c2)n1	4.1µM*	-95*	6.5µM*	12µM*	?	21µM*
O=C(c1ccc(COc2c(F)c(F)c(F)c(F)c2F)o1)N1CCOCC1	?	1	-3%	-5%	?	-18%
COC(=O)[C@@]1(Cc2ccc(OC)cc2)[C@H]2c3cc(C(=O)N4CCCC4)n(CCc4ccc(OC)c(Br)c4)c3C[C@H]2CN1C(=O)c1ccccc1	21µM*	0	6%	23%	·	15µM*
O=C1C=C(c2cccc(CO)c2)C[C@@H](c2ccc(Cl)cc2)C1	?	-25	-5%	1%	-15%	?
O=C(c1cc(-c2ccncc2)nc2ccccc12)N1CCN(c2ncccn2)CC1	?	22	-6%	-1%	23µM*	-11%
Cc1sc2nc3ccc(NCc4ccco4)nn3c(=O)c2c1C	21µM*	-8	-8%	-1%	-12%	?
CCOC(=O)C1(CC)Oc2ccccc2C(c2ccc(OC)cc2)=C1C(=O)OC (centres undefined)	18µM*	-29	0%	5%	?	?
COc1cc(CNc2ccc(O)cc2)cc(Br)c1OCc1ccccc1F	?	-1	?	?	?	16µM*
COc1cc(O)c(C(CC(=O)N2CCCC(C)C2)c2ccc(N(C)C)cc2)c(OC)c1 (centres undefined)	?	-23	6%	3%	6%	?
O=C(C1CCCN(S(=O)(=O)c2ccc(Br)s2)C1)N1CCCCCC1 (centres undefined)	15µM*	-6	-10%	-5%	·	21µM*
CC(=O)C1=C(O)C(=O)N(c2ccc(S(=O)(=O)Nc3nccs3)cc2)C1c1ccc(F)cc1 (centres undefined)	7%	17	13%	?	?	-7%
COc1ccc(Br)cc1CN1CCCC(C(=O)N2CCCCC2)C1 (centres undefined)	-22%	-3	-20%	-3%	-10%	-22%
COc1cccc(-c2sc3ccc(OC)cc3c2-c2ccc(OCCN3CCOCC3)cc2)c1	?	-11	?	-27%	-13%	16µM*
COc1ccc(CCNC(=O)Nc2nc(C(N)Cc3ccccc3)cs2)cc1OC (centres undefined)	21µM*	?	?	?	·	?
CCCCOC(=O)c1nc[nH]c1C(=O)OCCCC	5%	30	-6%	4%	-3%	7%
COc1ccc(C(CNC(=O)c2cc(F)c(F)c(F)c2F)N2CCOCC2)cc1 (centres undefined)	?	-95*	-6%	-8%	12%	?
CCOc1ccc(/C=N/NC(=O)c2cc3c(OC)cc(OC)cc3[nH]2)cc1OC	16µM*	?	?	?	23µM*	13µM*
O=c1c(-c2ccc(Cl)cc2)nc2cnc(Nc3ccccc3)nc2n1C[C@H]1CCCO1	-4%	·	·	·	·	-14%
